The entries come from a sample that favours hits as a whole.
TbPYK inhibitor: blocks Trypanosoma brucei pyruvate kinase; Potency, µM (doses to about 76.8 µM), without a hit: at the highest dose activity, negative = inhibition, actives largely listed as inhibitors; Q57TT1; TbPYK enzyme, Kinase-Glo Plus ATP luminescence, 45 min; hit rate 0.12% among 410,000; further: potency means the concentration at half of the fitted maximal effect; on the % scale 0 is the no-effect control and ±100 the full control effect; nearly all actives have a fitted effect of over 50% in size
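TbPYK + substrate in 50 mM TEA pH 7.2, 100 mM KCl, 10 mM MgCl2, 0.05% BSA, 0.01% Tween-20; cpd pinned; ADP 130 uM final; 45 min RT; Kinase-Glo Plus 10 min; luminescence endpoint.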
LmPK inh: inhibitors of Leishmania mexicana pyruvate kinase | Q27686 | purified LmPK, Kinase-Glo ATP luminescence, 1 h | Potency, µM (doses to about 57.5 µM), for the others: at the top dose activity change, negative = inhibition, hits mostly inhibitors | hit rate 0.37% among 290,000 | AID 1721; further: potency means the concentration at half of the fitted maximal effect; on the % scale 0 is the no-effect control and ±100 the full control effect
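Kinase-Glo luminescence read after 1 h RT reaction of 0.1 nM LmPK with 0.5 mM PEP and 0.1 mM ADP. Activity scaled between uninhibited and enzyme-free controls.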
Cycloheximide cs: counter-screen hit for Shiga toxin inhibitors, cycloheximide. cell reporter, cycloheximide protein synthesis inhibition counterscreen. hit rate 12% among 300,000. max response, %; in the data active means max response mostly above about 13%, no sharp cut-off; inactive means mostly below about 14%; further: read at 38.3 µM for the half of the compounds with a filed dose; 0% is about no effect
Sm TGR inh: inhibitors of Schistosoma mansoni thioredoxin glutathione reductase | purified TGR, DTNB reduction, TNB absorbance 405 nm | AID 485364 | Q962Y6 | Potency, µM (top dose mostly 114 µM), for inactives: at the top dose activity change, negative = inhibition, most hits filed as inhibitors | hit rate 3% among 360,000; further: potency means the concentration at half of the fitted maximal effect; on the % scale 0 is the no-effect control and ±100 the full control effect; nearly all actives have a fitted effect of over 60% in size
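Kinetic colorimetric format: TGR-catalysed, NADPH-driven DTNB reduction monitored via TNB absorbance. Enzyme dispensed at 20 nM; compound exposure 15 min at room temperature before reaction start.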
Shiga toxin inh: Shiga toxin inhibition | Vero cells, Shiga toxin protein synthesis inhibition reporter | inhibition, % at 38.7 µM | hit rate 9.2% among 290,000; in the data active means inhibition mostly above about 28%, no sharp cut-off; inactive means mostly below about 43%; further: 0% is about no effect
Giardia FBPA inh: blocks Giardia fructose-bisphosphate aldolase activity | A8B2U2 | purified Giardia FBPA | Potency, µM (series often up to 59.6 µM), without a hit: at the top dose activity, negative = inhibition, most hits filed as inhibitors | hit rate 0.71% among 290,000; further: potency means the concentration at half of the fitted maximal effect; on the % scale 0 is the no-effect control and ±100 the full control effect; nearly all actives have a fitted effect of over 55% in size
Target sequence (A8B2U2 whole entry, looked up): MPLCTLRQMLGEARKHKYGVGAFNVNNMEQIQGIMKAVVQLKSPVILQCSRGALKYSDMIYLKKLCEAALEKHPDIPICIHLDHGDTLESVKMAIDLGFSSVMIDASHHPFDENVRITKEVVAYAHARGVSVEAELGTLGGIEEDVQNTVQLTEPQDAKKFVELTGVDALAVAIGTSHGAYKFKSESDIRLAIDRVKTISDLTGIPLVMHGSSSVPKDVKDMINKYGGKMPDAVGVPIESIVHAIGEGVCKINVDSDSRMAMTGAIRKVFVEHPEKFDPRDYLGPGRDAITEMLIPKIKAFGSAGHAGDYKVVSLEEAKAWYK
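40 nM FBPA preincubated 10 min at RT with compound (up to 57.5 uM final), then substrate plus GAPDH/TPI/NAD/arsenate coupling and diaphorase/resazurin added. Fluorescence read after 20 min at RT, 525/598 nm.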
* marks the source's active call; other numbers are inactive results; ? = inconclusive; · = not tested or not shown; ! = not active in a repeat; [ ] = remark or other dose. Unless noted, the call rests on the fitted dose curve; in most records, active means well fitted curve in the direction sought with a large enough effect; inconclusive means small, poorly fitted or top-dose-only effect, or another doubt; inactive means no such curve, though single readings can be large; an effect the other way counts as inactive or inconclusive.

SMILES	TbPYK inhibitor	LmPK inh	Cycloheximide cs	Sm TGR inh	Shiga toxin inh	Giardia FBPA inh
Nn1c(-c2cccc(Br)c2)n[nH]c1=S	?	4%	-2	10%	-13	-6%
O=C(O)c1cccc(NC(=O)c2cccc(S(=O)(=O)Nc3cccc(F)c3)c2)c1	2%	·	·	-14%	·	·
CC(C)N1CCN(Cc2coc3ccccc3c2=O)CC1CCO (configuration not stated)	-2%	-3%	17*	?	24	0%
CCn1c2ccccc2c2cc(CN3CCN(Cc4ccc(Br)cc4)CC3)ccc21	2%	·	·	2%	·	·
O=C(NCCN1CCOCC1)c1noc2c1CCc1ccccc1-2	0%	-11%	49*	2%	71*	-15%
Cc1cccc(S(=O)(=O)Nc2cccc(-c3ccc(N4CCCCC4)nn3)c2)c1	0%	·	59*	1%	73*	·
COc1ccc(CNC2CCCc3ccccc32)cc1OC (configuration not stated)	33%	-9%	-1	-13%	-5	-24%
Cc1ccccc1OCC(=O)NNC(=O)Nc1ccc(Cl)cc1	1%	0%	12	-33%	16	4%
CCCc1cc(=O)oc2cc(OCC(=O)Nc3ccccn3)ccc12	-4%	-14%	25*	-5%	67*	·
COCCN(CC1CCCN(C2Cc3ccccc3C2)C1)C(=O)CSC (configuration not stated)	2%	9%	3	32µM*	6	-4%
Clc1ccc(OCCN2CCOCC2)cc1	-4%	1%	5	4%	13	2%
O=C(Nc1ccc(S(=O)(=O)Nc2ccccc2)cc1)N1CCCC1	-2%	·	·	3%	·	·
Cc1ccc(-c2n[nH]c(=S)n2/N=C/c2ccc(C)o2)cc1	2.5µM*	-13%	-3	-4%	-1	8%
O=C(NN=Cc1ccc(O)c(O)c1)c1ccccc1	15%	·	·	·	·	·
Cc1c(C(=O)c2no[n+]([O-])c2C(=O)c2cnn(C)c2C)cnn1C	-9%	-2%	-2	?	20	?
COc1cc(C2Nc3cccc4cccc(c34)N2)cc(OC)c1O	-4%	-18%	-4	?	-6	?
CCc1ccc(NC(=O)C2CCCCC2C(=O)O)cc1 (configuration not stated)	2%	2%	6	0%	-4	1%
C#CCNC(=O)C1=C[C@H](c2ccc(Br)cc2)C[C@H](OCCCCO)O1	0%	5%	12*	16µM*	31*	-15%
O=C(CSc1cccc2cccnc12)NCc1ccco1	-8%	4%	5	45µM*	0	-20%
COc1ccc(C2(C)NC(=O)N(CC(=O)NC3CCCC3)C2=O)cc1OC (configuration not stated)	-4%	·	·	2%	·	·
COc1cccc(NC(=O)c2oc3ccccc3c2NC(=O)c2ccc(F)c(F)c2)c1	-5%	·	·	-2%	·	·
CCOC(=O)N1CCN(C(=O)c2oc3ccc(S(=O)(=O)N(CC)CC)cc3c2C)CC1	2%	-4%	6	-7%	-4	-5%
O=C(COC(=O)C1C2CC3OC(=O)C1C3C2)Nc1ccc(F)cc1 (configuration not stated)	1%	-7%	-4	11%	34	5%
COc1nc(-c2ccccc2)cc(-c2ccc(OC)c(OC)c2)n1	8%	-7%	21	4%	56*	-7%
COc1ccc(/C(N)=N/OC(=O)c2cccs2)cc1OC	-1%	-3%	2	6%	8	1%
SMILES	TbPYK inhibitor	LmPK inh	Cycloheximide cs	Sm TGR inh	Shiga toxin inh	Giardia FBPA inh
O=C(Cn1cccc1)N1CCN(C(c2ccccc2)c2ccccc2)CC1	-3%	8%	-3	40µM*	3	0%
Cc1ccnc(NC(=O)Nc2ccc3c(c2)N(C)C(=O)CS3)c1	4%	0%	83*	-3%	156*	2%
Cc1cccc(C(=O)Nc2nnc(S(=O)(=O)N(C)Cc3ccco3)s2)c1	-13%	1%	17	7.9µM*!	15	·
Cc1ccc2sc3ccc(NC(=O)c4ccccc4Cl)cc3c(=O)c2c1	-24%	1%	35*	19%	43*	-15%
Cc1ccc(OCC(=O)Nc2ccc(S(=O)(=O)N3CCOCC3)cc2)c(Br)c1	2%	-6%	1	10%	-5	-8%
CC(C)(C)N=Cc1cc(-c2ccccc2)sc1O	-2%	-5%	38*	-8%	71*	-2%
Clc1ccccc1Nc1nc(-c2ccncc2)nc2ccccc12	-7%	-1%	-5	1%	-14	-8%
CCOc1ccc(/C=C/C(=O)NC2CCCCC2)cc1	-4%	10%	18*	3%	·	4%
Cc1ccccc1CSc1cn(CC(=O)N2CCCCC2)c2ccccc12	-5%	·	·	2%	·	·
CC(=O)c1cccc(NS(=O)(=O)c2ccc(N/C=C\C(=O)c3ccc(F)cc3)cc2)c1	-18%	2%	37*	0%	122*	·
COc1ccc(CCNC(=O)CSc2nc3ccccc3nc2Cc2ccc(Cl)cc2)cc1OC	0%	·	·	-1%	·	·
Cc1cc(F)ccc1S(=O)(=O)N1CCCOC1CNC(=O)C(=O)NCCc1ccco1 (configuration not stated)	3%	·	·	·	·	·
CCOC(=O)C#CC(CCc1ccccc1)OS(N)(=O)=O (configuration not stated)	-10%	1%	-3	11µM*	-5	1%
CC(=O)Nc1ccc(NC(=O)/C=C/c2ccc(Cl)cc2)cc1	-1%	4%	30*	9%	26*	0%
OC[C@@H]1O[C@](CO)(O[C@H]2O[C@H](CO)[C@@H](O)[C@H](O)[C@H]2O)[C@H](O)[C@H]1O	1%	·	·	·	·	·
CCc1nc2sc3c(=O)[nH]cnc3c2c2c1CSC(C)(C)C2	-21%	-10%	-1	35µM*	-1	0%
O=C(CSc1nc2ccccc2c(=O)n1Cc1ccco1)Nc1cccc(O)c1	-12%	6%	19*	?	43	5%
COC(=O)C1=C(C)NC(=O)/C1=C\c1cc(C)n(-c2ccccc2)c1C	-6%	0%	35*	28µM*	102*	?
O=C(Cc1ccccc1F)c1ccc(O)cc1O	-3%	2%	10	24%	21	15%
CC(C)C[C@H](NC(=O)[C@H](CCc1ccccc1)NC(=O)CN1CCOCC1)C(=O)N[C@@H](Cc1ccccc1)C(=O)N[C@@H](CC(C)C)C(=O)[C@@]1(C)CO1	-12%	·	·	·	·	·
CON=C1C=C(C)C(=O)C(C)=C1C	2%	·	·	·	·	·
CCN(CC)CCN(C(=O)c1ccc2ncsc2c1)c1nc2cc3c(cc2s1)OCO3	?	9%	75*	-7%	125*	-29%
Cc1ccccc1-c1ccc2ncnc(N3CCOCC3)c2c1	·	·	·	·	·	1%
O=C(CNC(=O)c1ccco1)OCc1cccc(Cl)c1	-5%	-1%	-1	45µM*	18	4%
O=C(Nc1ccccc1)c1cc2ccc3ccccc3c2s1	-1%	0%	47*	0%	92*	-1%
CS(=O)(=O)Nc1ccc(C(=O)NCCSC2CCCCC2)cc1	4%	0%	9	1%	18	-1%
N/C(=N\OC(=O)/C=C/c1ccccc1Cl)c1ccncc1	1%	-9%	67*	-14%	137*	4%
